Screening data (PubChem BioAssay)
ASM inhibitor = blocks human secretory acid sphingomyelinase; 0.006% of 340,000 active; Potency, µM (doses to about 57.5 µM), without a hit: at the highest dose activity change, negative = inhibition, usual class: inhibitors; placental ASM, HMU-PC fluorogenic substrate, 60 min; AID 504937; P17405; note: potency is the fitted concentration of half-maximal effect
Target sequence (P17405 47-631 limits assumed): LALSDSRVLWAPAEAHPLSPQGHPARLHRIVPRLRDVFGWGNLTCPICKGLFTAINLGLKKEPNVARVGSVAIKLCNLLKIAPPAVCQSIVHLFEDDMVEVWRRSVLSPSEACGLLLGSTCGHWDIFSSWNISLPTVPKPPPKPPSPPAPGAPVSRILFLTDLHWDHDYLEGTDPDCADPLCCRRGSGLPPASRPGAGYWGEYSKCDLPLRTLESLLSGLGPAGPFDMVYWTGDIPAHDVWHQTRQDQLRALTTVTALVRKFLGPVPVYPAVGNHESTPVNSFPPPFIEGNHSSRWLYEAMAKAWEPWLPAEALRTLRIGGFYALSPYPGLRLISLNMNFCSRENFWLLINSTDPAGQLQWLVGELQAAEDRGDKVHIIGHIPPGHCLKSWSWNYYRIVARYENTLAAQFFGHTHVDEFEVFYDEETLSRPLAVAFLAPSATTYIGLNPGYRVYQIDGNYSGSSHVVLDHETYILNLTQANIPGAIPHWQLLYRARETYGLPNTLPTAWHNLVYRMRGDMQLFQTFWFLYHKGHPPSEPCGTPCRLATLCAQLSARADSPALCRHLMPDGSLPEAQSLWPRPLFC
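Human placenta-derived ASM preincubated with compound 10 min at room temperature, then reacted with 9 uM (final) fluorogenic HMU-PC substrate for 60 min at 37 C. Stop solution raises pH to 10; fluorescence read at Ex 386/Em 447 nm.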
PTAP TSG101 blk = blocks PTAP/TSG101 interaction to inhibit HIV-1 budding. Q99816. Fluorescence polarization, FITC-PTAP peptide / Tsg101 binding. Potency, µM (series often up to 115 µM), for inactives: at the top dose activity change, negative = inhibition, actives largely listed as inhibitors. 340,000 tested, under 10 active. AID 493005; active = well fitted inhibition curve with a large enough effect in the main read-out, with a control signal flat, not every such curve was filed as active; inconclusive = small, poorly fitted or top-dose-only effect, or effect the other way, or a change in a side signal; inactive = no such curve, though single readings can be large or run the other way; note: potency is the fitted concentration of half-maximal effect; % of control where 0% means no effect
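Steps: Tsg101 binding domain dispensed (10 uM final), compounds pinned in DMSO, FITC-labeled PTAP-motif peptide added (50 nM final); after 20 min binding at room temperature, polarization measured.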
Vif-APOBEC3G blk = Vif-A3G binding inhibition. Q9HC16. HeLa A3G-eYFP + Vif (tagged APOBEC3G with the HIV-1 protein that degrades it), YFP fluorescence, overnight. Potency, µM (doses to about 46.1 µM), inactives show at the top dose activity, negative = active, hits mostly inhibitors. 0.076% of 410,000 active; note: potency is the fitted concentration of half-maximal effect; % is set by controls: 0 for no effect and ±100 for the full control effect; nearly all actives have a fitted effect of over 60% in size
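HeLa cells stably expressing Vif and C-terminally eYFP-tagged A3G, seeded overnight at 37 deg C, then exposed to compound by pintool overnight at 37 deg C. Rise in yellow fluorescence (Ex 488/Em 500-530, Acumen) marks blocked Vif-driven A3G degradation.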
12-LOX inh = blocks human arachidonate 12S-lipoxygenase | 1.1% of 580,000 active | P18054 | Potency, µM (highest dose often 108 µM), without a hit: top-dose activity change, negative = inhibition, actives largely listed as inhibitors | purified 12hLO, xylenol orange hydroperoxide absorbance; note: potency is the fitted concentration of half-maximal effect; % is set by controls: 0 for no effect and ±100 for the full control effect
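Hydroperoxide product was detected by ferrous iron/xylenol orange as the 573 to 405 nm absorbance ratio. Arachidonic acid at 40 uM (final) was turned over for 30 min at room temperature by 150 nM human 12hLO, pH 7.0 Hepes buffer, after 15 min compound preincubation.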
Vif-APOBEC3F blk = inhibitors of Vif-A3F interaction | HeLa A3F-eYFP + Vif (tagged APOBEC3F with the HIV-1 protein that degrades it), YFP fluorescence increase | 0.2% of 390,000 active | Potency, µM (top dose mostly 46.1 µM), for inactives: top-dose activity, negative = active; note: potency is the fitted concentration of half-maximal effect; % of control where 0% means no effect; nearly all actives have a fitted effect of over 65% in size
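HeLa cells stably expressing Vif plus C-terminally eYFP-tagged A3F were seeded, incubated overnight at 37 deg C, dosed with compound, incubated overnight again at 37 deg C. Yellow fluorescence (Ex 488/Em 500-530) reported blocked Vif-mediated A3F-eYFP degradation.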
pAkt inh = Akt phosphorylation inhibition; Neuro2A IGF-stimulated pAkt S473 HTRF, 20 min; hits give low values; activity change, % for hits at 50 µM; 0.32% of 360,000 active; in the data active = activity change below about -80%; inconclusive = mostly about -51% to -80%; note: % is set by controls: 0 for no effect and ±100 for the full control effect
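Neuro2A cells (4,500/well, DMEM with 0.5% FBS) were treated with compound at a single 50 µM final concentration, stimulated with 6 nM IGF for 20 min at 37 °C, and lysed. Phospho-Akt Ser473 was read by HTRF as 665/615 ratio ×10^4.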
An asterisk follows results filed as active; i = inactive; ? = inconclusive; / = not tested or not shown; ! = a repeat was not active. Hits are enriched below; roughly 1.4% of the tested compounds scored in any of these assays. Unless noted, calls come from the whole dose curve; as a rule, active = well fitted curve in the direction sought with a large enough effect; inconclusive = small, poorly fitted or top-dose-only effect, or another doubt; inactive = no such curve, though single readings can be large; an effect the other way counts as inactive or inconclusive.

SMILES	ASM inhibitor	PTAP TSG101 blk	Vif-APOBEC3G blk	12-LOX inh	Vif-APOBEC3F blk	pAkt inh
O=C(COc1cc(F)cc(F)c1)NC1CCS(=O)(=O)C1 (stereo unspecified)	/	/	/	3%	/	/
Cc1ccc(-c2cc(C(=O)NC3=NCCS3)c3ccccc3n2)cc1	/	/	/	-33%	/	/
CC(=O)NN1C(=O)c2ccccc2NC1c1ccccc1O (stereo unspecified)	10%	-3%	-5%	30%	11%	i
O=C1NC(=S)S/C1=C\c1cc(Cl)cc(Cl)c1O	-13%	-5%	-6%	45µM*	?	i
CCOc1ccc(NC(=O)CSC2=C(C#N)C(c3ccccc3Cl)C(C(C)=O)=C(C)N2)cc1 (stereo unspecified)	/	/	/	32µM*	/	/
COc1cc(-n2c(-c3ccccc3)n[nH]c2=S)c(OC)cc1Cl	-2%	-4%	-10%	28µM*	3%	i
S=C(NCCCCCCNC(=S)Nc1cccc(Cl)c1)Nc1cccc(Cl)c1	/	/	/	16µM*	/	/
Fc1ccc2[nH]c3c(N4CCN(c5ccccc5)CC4)ncnc3c2c1	-18%	-2%	-13%	-1%	6%	-90%*
CC(=O)Nc1cc(-c2ccccc2N(C)C)cn2c(-c3ccc(S(C)(=O)=O)cc3)cnc12	/	/	-4%	-14%	/	i
Oc1cc2c(cc1C(c1ccc(Br)cc1)N1CCCC1)OCO2 (stereo unspecified)	-8%	-4%	-23%	11µM*	1%	i
CN(Cc1ccco1)c1ncnc2ccc(-c3ccccc3Cl)cc12	-6%	1%	0%	28µM*!	0%	/
CCc1ccc(C(=O)c2cnc3ccc(OC)cc3c2N2CCOCC2)cc1	/	/	/	28µM*	/	/
C=C(C)Cn1c(N2CCN(CC(=O)OC)CC2)nc2c1c(=O)[nH]c(=O)n2C	/	/	/	6%	/	/
COc1cc(CN(C)C(=O)c2cc3ccccc3oc2=O)ccc1OC(F)F	/	/	/	13%	/	/
CC1CC(C)(C)NC(=S)N1CCC(=O)N1CCc2ccccc2C1 (stereo unspecified)	3%	-1%	-1%	40µM*	-11%	i
CC(C)c1noc(-c2ccn3c(CNC(=O)Cc4ccccc4Cl)nnc3c2)n1	/	/	/	11%	/	/
COc1ccccc1C1/C(=C(/O)c2ccccc2)C(=O)C(=O)N1CC(C)O (stereo unspecified)	-3%	-1%	0%	3.5µM*	/	i
CCS(=O)(=O)c1ccc(-c2csc(-c3ccccc3Cl)n2)c(Cl)c1Cl	-2%	-1%	0%	?	-7%	-128%*
Cc1cc2oc(=O)cc(CN3CCCCC3)c2cc1Cl	/	/	4%	?	/	i
O=C(CN1C(=O)/C(=C/c2ccco2)SC1=S)Nc1ccc(C(=O)O)c(O)c1	42%	-7%	5%	28µM*	-1%	/
N#CC1=C(N)C(C#N)(C#N)[C@H](c2c(F)cccc2F)[C@H]2CC3(CC=C12)OCCO3	8%	-13%	13µM*	-22%	22µM*	/
O=C1Nc2ccccc2/C1=C\C(=O)c1ccccc1	-7%	1%	?	?	-8%	i
O=C(CSc1nc(Cl)nc2nc[nH]c12)NCCc1c[nH]c2ccccc12	/	/	/	1%	/	/
CCN1CCCC1CNC(=O)c1cc2ccccc2oc1=O (stereo unspecified)	/	/	/	2%	/	/
CN(C)c1ccc(C2/C(=C(/O)c3ccc(Br)cc3)C(=O)C(=O)N2C)cc1 (stereo unspecified)	5%	-2%	1%	5.6µM*	-18%	i
SMILES	ASM inhibitor	PTAP TSG101 blk	Vif-APOBEC3G blk	12-LOX inh	Vif-APOBEC3F blk	pAkt inh
Cc1ccc2c(=O)cc(C(=O)Nc3onc4c3CC(C)CC4)oc2c1C (stereo unspecified)	/	/	/	5%	/	/
CS(=O)(=O)Nc1cccc(C2=NN(S(=O)(=O)c3ccc(F)cc3)C(c3cccs3)C2)c1 (stereo unspecified)	-2%	9%	-9%	?	?	i
O=C(Nc1cccc2ccccc12)O[C@@H]1CO[C@H]2[C@@H]1OC[C@@H]2NC(=S)Nc1cccc2ccccc12	/	/	/	50µM*	/	/
Cc1cccc(Cn2cc(/C=C(\C#N)C(N)=O)c3ccccc32)c1	/	/	/	-29%	/	/
Cc1ccc(CNC(=O)C2(C)CN(S(C)(=O)=O)CC(=O)N2c2ccc(Cl)cc2)cc1 (stereo unspecified)	/	/	/	9%	/	/
CC1CCCC(C)N1S(=O)(=O)c1ccc(Cl)cc1 (stereo unspecified)	2%	-6%	-6%	-51%	6%	i
CCN(CC)c1ccc(/C=N/NS(=O)(=O)c2ccc(Cl)cc2)cc1	/	/	/	32µM*	/	/
CCc1c(C)sc(NC(=O)C2CC3CCC2C3)c1C#N (stereo unspecified)	/	/	/	16µM*	/	/
CC(=O)c1c(N2CCN(c3ccccc3)CC2)nc(=S)n(-c2ccccc2)c1C	-4%	-6%	3%	?	-2%	i
NC1=NC(c2cccc(Oc3ccccc3)c2)n2c(nc3ccccc32)N1 (stereo unspecified)	/	/	/	-4%	/	/
Cc1ccc(C(=O)c2sc(Nc3ccc(Cl)cc3C)nc2N)cc1	/	/	/	28µM*	/	/
Cc1cc2nc3c(=O)n(CCc4ccccc4)c(=O)[nH]c3nc2cc1N	-6%	?	?	?	6.3µM*	i
Cc1noc(/C=C/c2ccccc2F)c1S(=O)(=O)N1CCC(C(=O)N2CCOCC2)CC1	/	/	/	-3%	/	/
CSc1cccc(NC(=O)c2cc(Br)ccc2Cl)c1	/	/	/	-1%	/	/
CC1(C)CC(NC(=S)Nc2ccccc2)CC(C)(CNC(=S)Nc2ccccc2)C1 (stereo unspecified)	/	/	/	28µM*	/	/
O=C(COC(=O)c1cnccn1)Nc1ncc(C(F)(F)F)cc1Cl	9%	-10%	-4%	5µM*	-25%	i
O=C1CC(NNc2ccccc2)C(=O)N1c1ccccc1 (stereo unspecified)	4%	-4%	-14%	45µM*	-3%	i
CCc1nnc(NS(=O)(=O)c2ccc(NC(=S)NC(=O)/C=C/c3ccc([N+](=O)[O-])cc3)cc2)s1	1%	-5%	1%	?	6%	i
Cc1nnc(N/N=C/c2cccc(C(F)(F)F)c2)n1N	0%	-1%	2%	15%	1%	i
COc1ccccc1C1CN(c2ccccc2)N=C1c1cccs1 (stereo unspecified)	i	0%	-1%	6.3µM*	-7%	i
O=C(c1cccc(Cl)c1)N1CCC2(CC1)NC(=O)N(c1ccccc1Cl)N2	/	/	/	1.6µM*	/	/
CNc1snc(C)c1C(=O)NCCc1ccccc1OC	/	/	/	8%	/	/
CC1(C)CC(=O)C2=C(C1)OC(N)=C(C#N)C2c1ccc(-c2ccc(Br)cc2)o1 (stereo unspecified)	/	/	/	20µM*	/	/
